Results published in PubChem BioAssay.
Values without a mark were called inactive. The rule behind the calls is not given here.

experiment: blockers of DNA damage checkpoint Chk1 activation – imaging, HeLa, hydroxyurea, phospho-Chk1 antibody, percent positive cells, primary screen (AID 1186); settings: hydroxyurea-induced phospho-Chk1 immunofluorescence imaging, higher = more signal

Row | SMILES | z-score
1 | COc1ccc([Si](C)(C)[C@@H]2[C@@H](CCO)O[C@]3(C(=O)N(Cc4ccc(NC(=O)[C@H](C)O)cc4)c4ccccc43)[C@H]2C)cc1 | -1.42
2 | O=C(NCc1ccccc1)[C@@]1(CCS(=O)(=O)c2ccccc2)COC(c2ccc(OCCCO)cc2)=N1 | -0.712
3 | C=C(C)[C@@H]1CC=C(C(O)C2C=CC3C(=O)NC(=O)C3N2Nc2ccccn2)CC1 (stereo partly specified) | 0.129
4 | CCOC(=O)[C@H]1C/C=C/C[C@H](C(=O)OCC)C(=O)O[C@H]2[C@@H](OC)O[C@H](CO)[C@@H](OC(=O)Nc3ccc(Br)cc3)[C@@H]2OC1=O | -0.181
5 | C=CCC(OC(C)=O)[C@@H]1[C@@H](N(Cc2ccc(-c3ccccc3)cc2)C(=O)c2ccc(C)cc2)c2cc(OCCCO)ccc2N1C(=O)c1ccc(-c2ccccc2)cc1 (stereo partly specified) | 0.0807
6 | C=CC[C@]1(C(=O)O)N=C(c2ccc(OCCCO)cc2)O[C@H]1c1ccccc1N=[N+]=[N-] | -0.0145
7 | CN(C)CCCC[C@@H]1NC(=O)[C@@H]2C[C@H](C(=O)NCCCCCNC(=O)CS)[C@H](c3ccc(O)cc3)N2C1=O | -0.205
8 | C=CC[C@]1(C(N)=O)N=C(c2ccc(OCCCO)cc2)O[C@H]1c1ccccc1CN=[N+]=[N-] | -0.273
9 | C[C@H]1NC(=O)[C@@H](C)NC(=O)[C@@]23C(=O)N[C@@H](Cc4ccccc4)C2[C@H](C)[C@@]2(C)O[C@H]2C3/C=C/C/C=C\CNC1=O (stereo partly specified) | -0.318
10 | C[C@]1(C(=O)NCCN2CCOCC2)c2ccccc2C(=O)N(Cc2ccccc2)[C@H]1c1ccc(CO)cc1 | 0.0553
11 | C[C@@H]1NC(=O)[C@H](Cc2ccccc2)NC(=O)[C@@]23C(=O)N[C@@H](Cc4ccccc4)C2[C@H](C)[C@@]2(C)O[C@H]2C3/C=C/C/C=C\CNC1=O (stereo partly specified) | 0.4
12 | Cc1cc(C)c(C(O)C2C=CC3C(=O)N(C)C(=O)C3N2N2CCCCC2)c(C)c1 (stereo unspecified) | -0.514
13 | CCCNC(=O)[C@@]1(Sc2ccc(C)cc2)CC(=O)N(Cc2ccccc2Cl)[C@@H]1c1ccc(CO)cc1 | -0.423
14 | Cc1ccc(S[C@]2(C(=O)NC3CC3)CC(=O)N(Cc3cc(C(F)(F)F)cc(C(F)(F)F)c3)[C@@H]2c2ccc(CO)cc2)cc1 | -0.144
15 | COC(=O)C[C@H]1O[C@]2(C(=O)N(Cc3ccccc3)c3ccc(I)cc32)[C@@H](C)[C@@H]1[Si](C)(C)c1ccc(OC)cc1 | -0.504
16 | O=C(NCC(O)CO)[C@]1(Cc2ccccc2)N=C(c2ccc(OCCCO)cc2)O[C@@H]1c1ccccc1 (stereo partly specified) | -0.707
17 | CCOC(=O)C[C@H]1[C@H](OC(=O)Cc2ccc3c(c2)OCO3)[C@@H](NC(=O)CC(C)C)c2cc(OCCCO)ccc2N1C(=O)c1ccccc1 | -0.398
18 | COc1ccc([Si](C)(C)[C@H]2[C@H](CCO)O[C@@]3(C(=O)N(Cc4ccc(N5CCCCC5=O)cc4)c4ccccc43)[C@@H]2C)cc1 | -0.688

Row | SMILES | z-score
19 | COc1ccc(CCN2C(=O)[C@@]3(c4ccc([N+](=O)[O-])cc4)CC(=O)N(CC45CC6CC(CC(C6)C4)C5)[C@@H]3c3ccc(CO)cc32)cc1 | 0.33
20 | COCCCNC(=O)[C@@]1(Sc2ccc(C)cc2)CC(=O)N(Cc2cc(C(F)(F)F)cc(C(F)(F)F)c2)[C@@H]1c1ccc(CO)cc1I | 0.007
21 | CN(C)CCCC[C@@H]1NC(=O)[C@@H]2C[C@H](C(=O)O)[C@H](c3ccc(O)cc3)N2C1=O | 0.317
22 | O=C1OCC=C[C@H]2OC34C=CCN(Cc5ccccc5)C(=O)[C@H]3N(CCO)C(=O)[C@@H]4[C@@H]12 (stereo partly specified) | 0.373
23 | C=C(C(=O)CC[C@H](OC(=O)c1ccccc1-c1ccccc1C(=O)O)c1ccc(CO)o1)C(C)C | 0.38
24 | C=C(COC)C(=O)CC[C@H](OC(=O)c1ccccc1-c1ccccc1C(=O)O)c1cccc(OCCO)c1 | 0.369
25 | O=C(NCc1ccccc1)[C@@]1(Cc2ccccc2)COC(c2ccc(OCCCO)cc2)=N1 | -0.583
26 | CC(C)CN1C(=O)[C@@]2(Cc3ccccc31)c1ccccc1C(=O)N(C1CCCCC1)[C@H]2c1ccc(CO)cc1 | -0.81
27 | CC(=O)NCCCC[C@@H]1NC(=O)[C@@H]2C[C@H](C(=O)NCc3ccc(F)cc3)[C@H](c3cccc(OCCO)c3)N2C1=O | 0.676
28 | CC(C)[C@H]1NC(=O)[C@@]23C(=O)N[C@@H](Cc4ccccc4)C2[C@H](C)[C@@]2(C)O[C@H]2C3/C=C/C/C=C\CNC(=O)[C@H](C)NC1=O (stereo partly specified) | 0.126
29 | COC(=O)[C@@]1(Cc2ccc(OC)cc2)[C@H]2c3cc(C(=O)N(C)C)n(CCc4ccc(OC)c(Br)c4)c3C[C@H]2CN1C(=O)c1ccccc1 | 1.02
30 | O=C1O[C@@H](c2ccccc2)[C@@H](c2ccccc2)N2[C@@H](c3ccc(OCCO)cc3)[C@]3(C(=O)Nc4ccc(C#CCCO)cc43)[C@@H](C(=O)N3CCN(c4ncccn4)CC3)[C@H]12 | 0.396
31 | O=C1O[C@H](c2ccccc2)[C@H](c2ccccc2)N2[C@H]1[C@@H](C(=O)Nc1nc3ccccc3s1)[C@]1(C(=O)Nc3ccc(C#CC4=CCCCC4)cc31)[C@H]2c1ccccc1OCCO | 0.205
32 | [N-]=[N+]=Nc1ccccc1C[C@@]1(C(=O)N2CCOCC2)N=C(c2ccc(OCCCO)cc2)O[C@@H]1c1ccccc1N=[N+]=[N-] | -1.03
33 | O=C1O[C@@H](c2ccccc2)[C@@H](c2ccccc2)N2[C@@H](c3ccc(O)cc3)[C@]3(C(=O)Nc4ccc(C#CC5(O)CCCCCC5)cc43)[C@@H](C(=O)Nc3nc4ccccc4s3)[C@H]12 | -0.44
34 | COc1ccc([C@H]2C[C@H]3C(Br)=C[C@]2(OC)C(=O)[C@]32CO2)cc1 | -0.445
35 | CO[C@H]1O[C@H](CO)[C@@H](OC(=O)Nc2ccc(Oc3ccccc3)cc2)[C@H](OC(=O)Nc2ccccc2-c2ccccc2)[C@H]1OC(=O)Nc1ccccc1-c1ccccc1 | -0.0605
36 | O=C1OCCC/C=C\[C@H]2OC34C=CCN(CCN5CCOCC5)C(=O)[C@H]3N(CCCCCO)C(=O)[C@@H]4C12 (stereo partly specified) | 0.564
